# EWS-Fli block: blocks EWS/Fli oncoprotein-driven transcription | A673 NR0B1-luciferase reporter, viability-normalised | inhibition, % at 12.6 µM | 0.67% of 350,000 active | AID 651661;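 active = mean inhibition of at least 50% after viability correction, with every replicate also passing that limit; inconclusive = mean reaches 50% but only one of two replicates passes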;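 also: firefly luciferase signal divided by Alamar Blue viability fluorescence both relative to DMSO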
# TROY signal inh: blocks TROY-dependent signaling in reporter cells. AID 1347056. 0.98% of 360,000 active. inhibition, % at 10 µM. Q293 LMP1-TROYcd NF-kB luciferase reporter, 4 h;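 active = compounds whose plate-normalised and pattern-corrected inhibition of the luciferase reporter signal at the single screening dose is 50% or more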
# TWEAK-Fn14 inh: blocks TWEAK-Fn14 interaction in a reporter cell assay | AID 1159606 | 2% of 360,000 active | inhibition, % at 10 µM | TWEAK-stimulated Fn14 reporter cells, luciferase luminescence, 8 h; in the data active = inhibition above about 50%
# LMP1 NFkB inh: reduces LMP1-driven NF-kappaB luciferase signal; LMP1-induced NF-kappaB luciferase reporter cells, luminescence; inhibition, % at 12.5 µM; 0.69% of 350,000 active; in the data active = inhibition above about 41%; inconclusive = no clear call, values can overlap the other calls;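 also: 0% = neutral control wells and 100% = reference inhibitor control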
# LGR2 inh: Drosophila LGR2 receptor signaling inhibition. AID 720647. 0.35% of 380,000 active. inhibition, % at 9.99 µM. HEK293 LGR2, CRE-luciferase, bursicon-stimulated, 4 h;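 active = drop in luminescence signal, shown as inhibition above about 50% in the replicate tests, limit read from the data, passing the limit was not always enough; inconclusive = probably only some replicates passing the limit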;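 also: agonist challenge used bursicon conditioned medium at about half maximal strength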
# PAX8 inh HTS: PAX8 transcriptional activity inhibition; RMG-I TPO-luciferase reporter, SteadyGlo, 24 h; inhibition, % at 12.6 µM; 1.2% of 360,000 active;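 active = mean replicate inhibition at least 60% with every replicate also reaching 60%; inconclusive = only one of the two criteria is met; inactive = mean below 60% and not all replicates reaching 60%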;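 also: luciferase light reporting Pax8 driven TPO promoter activity; plate controls were median of neutral control wells for no effect and mitoxantrone controls for full effect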
# Numbers without * were called inactive; ? = inconclusive; nt = no result shown. Shown are actives, neighbours in structure and some others; about 3.2% of the full set was active somewhere.
SMILES,EWS-Fli block,TROY signal inh,TWEAK-Fn14 inh,LMP1 NFkB inh,LGR2 inh,PAX8 inh HTS
Cc1ccc2nc(NCC(=O)O)nc(-c3ccccc3)c2c1,nt,-1.2,31.9,3.4,nt,nt
CC(C)(C)NC(=O)COC(=O)c1ccccc1Nc1ccc(SC(F)F)cc1,nt,27.3,54.8*,-6.2,-28.9,-84.7
CCCNC(=O)N(C)C[C@@H]1Oc2ncc(C#CC3CC3)cc2C(=O)N([C@H](C)CO)C[C@@H]1C,-6.1,nt,nt,nt,-8.8,nt
CO[C@H]1CN(C)C(=O)c2cc(NC(C)=O)ccc2OC[C@H](C)N(C(=O)CC2CC2)C[C@@H]1C,-5.5,nt,nt,nt,-3.7,nt
CC(=O)N1CCCCN2[C@H](C1)[C@@H](c1ccc(Br)cc1)[C@@H]2CO,-2.2,nt,nt,nt,-7.9,9.7
C[C@@H]1CCCCO[C@H](CN(C)Cc2ccc(C(F)(F)F)cc2)[C@H](C)CN([C@H](C)CO)C(=O)c2cc(NC(=O)Nc3ccccc3)ccc2O1,23.0,nt,nt,nt,4.7,64.3*
Cc1ccc(O)c(C(=O)c2cnc3c(c2)COc2ccccc2-3)c1,nt,5.7,63.3*,2.1,nt,1.8
N#Cc1c2ccc(O)cc2n2ccccc12,-31.1,6.5,55.7*,7.1,22.7,-26.3
O=C(Nc1cccnc1)c1cn(-c2ccccc2)nc1-c1cccs1,nt,-40.9,3.1,-6.9,nt,nt
O=C(C[n+]1cn(C(F)F)c2ccccc21)c1ccc(Br)cc1,0.3,-30.9,86.3*,6.2,-11.3,-8.4
CCCNC(=O)[C@H]1[C@H](CO)[C@H]2Cn3c(ccc(-c4cccnc4)c3=O)[C@H]2N1CCC,0.5,nt,nt,nt,0.8,-4.1
COCC(=O)N1CC2(C1)CN(Cc1cc(F)ccc1F)[C@H](CO)c1[nH]c3cc(OC)ccc3c12,13.5,nt,nt,nt,-2.2,-1.7
CCN(CC)c1ccc2cc(-c3nc4ccccc4[nH]3)c(=O)oc2c1,nt,72.7*,87.8*,10.9,nt,nt
Cc1noc(C)c1CSc1nc2ccccc2nc1NS(=O)(=O)c1ccc(Cl)cc1,nt,57.4*,18.1,3.4,nt,nt
Fc1ccc(-c2cnn3c(-c4ccncc4)ccnc23)cc1,19.5,-7.6,61.0*,-9.6,-55.8,-79.9
O=C(C[C@@H]1C=C[C@@H](NS(=O)(=O)c2cccc(F)c2)[C@@H](CO)O1)NCc1ccc2c(c1)OCO2,1.1,nt,nt,nt,27.2,-21.2
CCCNC(=O)Nc1ccc2c(c1)C(=O)N(C)C[C@@H](OC)[C@@H](C)CN(CCC)[C@H](C)CO2,2.2,nt,nt,nt,-9.5,15.0
Cc1ccc(-c2ccc(/C=N/c3ncn[nH]3)o2)cc1Cl,nt,13.0,2.6,58.8*,22.2,nt
O=C(O)COCC(=O)N1CCN(c2cc(C(F)(F)F)nc3ccccc23)CC1,2.2,5.8,-0.2,0.7,-9.4,10.6
O=C(Nc1nc(-c2ccc(Cl)cc2)cs1)NC1CCCCC1,nt,58.1*,68.0*,-11.1,4.6,16.2
CC1(Cc2ccc(OC(F)(F)F)cc2)C(=O)Nc2ccc(S(=O)(=O)NC3CCCCC3)cc21 (configuration not stated),5.6,52.2*,78.1*,nt,?,89.7*
COc1cc2c(cc1OC)CN(C(=O)[C@H]1[C@@H]3C(=O)O[C@@H](c4ccccc4)[C@@H](c4ccccc4)N3[C@@H](c3ccccc3OCCO)[C@]13C(=O)Nc1ccccc13)CC2,12.6,nt,nt,nt,nt,41.5
C[C@H]1CN([C@@H](C)CO)C(=O)Cc2cc(NC(=O)Nc3cccc4ccccc34)ccc2O[C@H]1CN(C)S(=O)(=O)c1cccs1,-4.5,nt,nt,nt,1.0,36.7
O=C(N[C@H]1C=C[C@H](CC(=O)N2CCOCC2)O[C@@H]1CO)c1ccccn1,-2.5,nt,nt,nt,22.1,-12.5
CC(=O)N(C)C[C@H]1Oc2cc(C#CC(C)C)ccc2S(=O)(=O)N([C@H](C)CO)C[C@H]1C,0.6,nt,nt,nt,-23.9,nt
SMILES,EWS-Fli block,TROY signal inh,TWEAK-Fn14 inh,LMP1 NFkB inh,LGR2 inh,PAX8 inh HTS
Cc1c([N+](=O)[O-])cnc(Sc2ccccc2)c1[N+](=O)[O-],2.1,63.5*,84.2*,-2.8,?,7.9
Cc1ccc(Nc2nc(Cl)nc(N(C)C#N)n2)cc1,nt,8.7,89.5*,-6.0,1.4,nt
CC(=O)Nc1cc(N=Cc2ccc(O)cc2O)c(Cl)cc1Cl,nt,29.6,98.7*,3.7,nt,nt
COc1ccc2c3c(n(C)c2c1)[C@@H](CO)N(S(C)(=O)=O)CC31CCN(CC2CCCC2)CC1,5.1,nt,nt,nt,-15.1,-4.0
Cc1ccc(NC(=S)NCc2cccs2)cc1,nt,-37.2,-3.2,86.6*,nt,nt
N#Cc1cccc(-c2ccc3c(c2)[C@@H]2[C@@H](CCN2S(=O)(=O)c2ccc(F)cc2)[C@H](CO)N3)c1,1.8,nt,nt,nt,9.9,26.7
COC(=O)c1ccc([C@@H]2C=C(C(=O)N3CCN(Cc4ccc5c(c4)OCO5)CC3)O[C@H](OCc3ccc(CO)cc3)C2)cc1,10.7,nt,nt,nt,nt,nt
c1ccc(OCCSc2nnc3sc4ccccc4n23)cc1,59.7*,67.1*,91.2*,70.1*,91.7*,nt
COc1ccc(Nc2ncc(C(=O)N3CCN(c4ccc(F)cc4)CC3)c3ccccc23)cc1,nt,22.6,53.5*,4.8,nt,nt
COc1cccc(-c2nc3ccccc3s2)c1O,-123.9,19.6,48.5,-10.5,52.9*,-36.1
C=CCNc1nc(Nc2ccc(OC)c(OC)c2)c2sc(-c3ccccc3)cc2n1,56.1*,7.5,31.2,nt,30.9,nt
O=C(COC(=O)c1c2c(nc3ccccc13)CCN(Cc1ccccc1)C2)Nc1c(F)cccc1F,nt,14.6,12.9,10.7,19.7,73.4*
O=C(Nc1ccc(-c2nc3ccccc3s2)cc1)C1=COCCO1,nt,77.4*,91.5*,72.0*,95.0*,-89.1
C[C@H]1CCCCO[C@H](CN(C)S(=O)(=O)c2ccc(Cl)cc2)[C@@H](C)CN([C@@H](C)CO)C(=O)c2cc(NS(=O)(=O)c3cccs3)ccc2O1,26.2,nt,nt,nt,3.7,67.5*
CC(C)OCCCNC(=O)C1CCC(CNS(=O)(=O)c2ccccc2)CC1 (configuration not stated),-3.8,15.9,5.2,66.9*,13.8,-8.8
CCc1ccc(N2CC(C(=O)Nc3ccc4c(c3)OCCO4)CC2=O)cc1 (configuration not stated),12.6,55.3*,51.1*,10.0,13.3,-3.8
COc1ccccc1N=Nc1nc(-c2ccccc2)c(-c2ccccc2)[nH]1,nt,-24.8,22.8,-26.4,-13.6,6.0
COc1ccc(NC(=O)C2Cc3c(-c4ccccc4Oc4ccccc4)ccnc3O2)cn1 (configuration not stated),9.6,28.0,47.0,nt,18.8,33.3
Cc1ccc2nc(-c3ccc(NC(=O)CSCC(=O)O)cc3)sc2c1,-17.8,-18.4,0.3,-30.8,-50.4,-144.8
